In ChEMBL document CHEMBL3988442, “University of Dundee, Small-Polar-MMV Screening Library” (2021):
For part of these data: Entries with a potency or affinity are not part of this list.

Tests used:
Parameters in all cases: scale not given: direction of the effect not stated beside the values
[1] = target: Protein translocase subunit SecA (Escherichia coli (strain K12)) (UniProt P10408); experiment: Assay to Identify E. coli SecA ATPase Inhibitors; assay type: functional; details: 30 µM
[2] = target: T1, Ubiquitin-activating enzyme e1, putative (Leishmania donovani (strain BPK282A1)) (UniProt E9BSI1); experiment: Leishmania donovani Ubiquitin Activating Enzyme (LdE1); assay type: functional; details: 30 µM
T1 sequence (whole entry): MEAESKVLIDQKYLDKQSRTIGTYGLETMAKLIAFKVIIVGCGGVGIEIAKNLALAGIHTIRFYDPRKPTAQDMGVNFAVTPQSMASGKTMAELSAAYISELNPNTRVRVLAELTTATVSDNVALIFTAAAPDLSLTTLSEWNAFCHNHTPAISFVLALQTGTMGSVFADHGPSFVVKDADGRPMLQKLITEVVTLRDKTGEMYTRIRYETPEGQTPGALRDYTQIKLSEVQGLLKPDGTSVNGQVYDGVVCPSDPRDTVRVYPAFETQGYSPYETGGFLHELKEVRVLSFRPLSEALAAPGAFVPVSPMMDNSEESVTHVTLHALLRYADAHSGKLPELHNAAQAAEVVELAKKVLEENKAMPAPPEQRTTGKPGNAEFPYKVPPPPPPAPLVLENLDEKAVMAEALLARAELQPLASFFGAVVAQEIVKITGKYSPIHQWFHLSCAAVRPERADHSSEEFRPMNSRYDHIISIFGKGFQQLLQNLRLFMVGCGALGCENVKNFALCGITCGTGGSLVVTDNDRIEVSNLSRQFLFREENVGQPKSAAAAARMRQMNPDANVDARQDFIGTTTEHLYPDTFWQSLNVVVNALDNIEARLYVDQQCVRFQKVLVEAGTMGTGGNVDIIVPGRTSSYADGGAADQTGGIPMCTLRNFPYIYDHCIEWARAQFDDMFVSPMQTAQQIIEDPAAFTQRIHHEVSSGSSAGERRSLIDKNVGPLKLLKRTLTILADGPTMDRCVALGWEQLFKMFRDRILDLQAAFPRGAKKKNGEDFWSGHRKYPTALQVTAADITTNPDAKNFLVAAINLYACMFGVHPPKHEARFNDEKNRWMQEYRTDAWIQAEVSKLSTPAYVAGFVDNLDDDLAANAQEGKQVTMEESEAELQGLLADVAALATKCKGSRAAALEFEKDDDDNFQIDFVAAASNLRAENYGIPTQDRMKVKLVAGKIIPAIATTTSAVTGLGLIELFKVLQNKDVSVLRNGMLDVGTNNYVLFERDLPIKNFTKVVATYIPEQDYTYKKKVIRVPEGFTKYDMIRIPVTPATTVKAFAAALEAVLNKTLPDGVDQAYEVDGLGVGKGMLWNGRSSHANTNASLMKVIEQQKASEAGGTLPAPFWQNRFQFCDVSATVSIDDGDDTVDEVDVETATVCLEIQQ

[3] = target: AMP-activated protein kinase, AMPK (Homo sapiens) (UniProt P54646+O43741+P54619+Q9UGJ0+Q9Y478+Q13131+Q9UGI9); experiment: AMP-dependent Kinase enzyme assay. An in vitro enzyme assay that detects ADP turnover that is directly proportional to AMPK activity. This uses naive AMPK that is activated during the assay with MK-8722; assay type: functional; details: 30 µM
[4] = target: Sialic acid-binding Ig-like lectin 9 (Homo sapiens) (UniProt Q9Y336); experiment: Hs-Siglec9 ALPHAscreen SOP 20170721; details: 10 µM
Sequence of Sialic acid-binding Ig-like lectin 9 (Homo sapiens) (Q9Y336 whole entry): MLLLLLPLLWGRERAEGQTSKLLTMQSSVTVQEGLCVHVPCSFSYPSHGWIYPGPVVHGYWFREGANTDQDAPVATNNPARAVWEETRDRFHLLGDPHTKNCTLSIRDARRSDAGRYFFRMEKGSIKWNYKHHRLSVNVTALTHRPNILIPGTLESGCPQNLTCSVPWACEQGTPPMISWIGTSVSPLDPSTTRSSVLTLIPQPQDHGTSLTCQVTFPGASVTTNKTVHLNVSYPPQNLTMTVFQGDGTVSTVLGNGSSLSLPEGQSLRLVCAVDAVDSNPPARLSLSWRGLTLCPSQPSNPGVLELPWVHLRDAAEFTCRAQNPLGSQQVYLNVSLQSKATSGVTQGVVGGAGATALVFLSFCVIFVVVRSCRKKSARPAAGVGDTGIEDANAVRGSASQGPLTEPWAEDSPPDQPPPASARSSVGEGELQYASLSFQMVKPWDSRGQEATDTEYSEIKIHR

Trypanosoma cruzi = experiment: Trypanosoma cruzi phosphomannomutase and mannose-1-phosphate guanylyltransferase assay; assay type: functional; details: 10 µM
[5] = target: T2, Arginase-2, mitochondrial (Homo sapiens) (UniProt P78540); experiment: in vitro enzyme assay to detect the production of urea directly proportional to the activity of Arginase II; assay type: functional; details: 33.3 µM; note: in the data most compounds retested in dose-response had high values
T2 sequence (whole entry): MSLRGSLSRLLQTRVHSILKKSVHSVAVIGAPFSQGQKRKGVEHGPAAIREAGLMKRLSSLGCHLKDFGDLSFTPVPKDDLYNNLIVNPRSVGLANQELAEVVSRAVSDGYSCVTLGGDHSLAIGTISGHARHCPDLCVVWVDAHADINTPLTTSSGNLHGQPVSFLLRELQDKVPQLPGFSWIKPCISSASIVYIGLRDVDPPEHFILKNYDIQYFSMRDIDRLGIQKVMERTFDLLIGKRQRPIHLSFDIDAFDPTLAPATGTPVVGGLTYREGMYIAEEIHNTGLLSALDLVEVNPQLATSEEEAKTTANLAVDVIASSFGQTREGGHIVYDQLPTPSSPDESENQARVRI

[6] = target: T3, Proteasome subunit beta (Trypanosoma cruzi) (UniProt O96673); experiment: Trypanosoma cruzi proteasome chymotrypsin-like activity (TcProtChymo) assay.; note: in the data most compounds retested in dose-response had high values; assay type: functional; details: 9.37 µM
T3 sequence (whole entry): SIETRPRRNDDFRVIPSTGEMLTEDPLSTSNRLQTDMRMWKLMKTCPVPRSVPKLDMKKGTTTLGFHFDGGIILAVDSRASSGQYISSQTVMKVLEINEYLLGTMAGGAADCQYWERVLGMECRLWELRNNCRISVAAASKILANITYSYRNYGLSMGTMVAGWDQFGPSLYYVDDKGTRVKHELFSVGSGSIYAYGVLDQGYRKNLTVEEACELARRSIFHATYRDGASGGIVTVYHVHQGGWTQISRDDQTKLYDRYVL

Homo sapiens = species: Homo sapiens; experiment: To identify inhibition of the IFN signalling (Jak-Stat) pathway via expression of an eGFP reporter gene under the control of an IFN-stimulated response element (ISRE) containing MxA promoter.; assay type: functional; details: 30 µM
[7] = target: T4, Tyrosyl-tRNA synthetase, putative (Trypanosoma cruzi (strain CL Brener)) (UniProt Q4DSP6); experiment: Trypanosoma cruzi tyrosyl tRNA synthetase (TcYRS) _High Tyrosine SOP; assay type: functional; details: 30 µM; note: in the data most compounds retested in dose-response had high values
T4 sequence (whole entry): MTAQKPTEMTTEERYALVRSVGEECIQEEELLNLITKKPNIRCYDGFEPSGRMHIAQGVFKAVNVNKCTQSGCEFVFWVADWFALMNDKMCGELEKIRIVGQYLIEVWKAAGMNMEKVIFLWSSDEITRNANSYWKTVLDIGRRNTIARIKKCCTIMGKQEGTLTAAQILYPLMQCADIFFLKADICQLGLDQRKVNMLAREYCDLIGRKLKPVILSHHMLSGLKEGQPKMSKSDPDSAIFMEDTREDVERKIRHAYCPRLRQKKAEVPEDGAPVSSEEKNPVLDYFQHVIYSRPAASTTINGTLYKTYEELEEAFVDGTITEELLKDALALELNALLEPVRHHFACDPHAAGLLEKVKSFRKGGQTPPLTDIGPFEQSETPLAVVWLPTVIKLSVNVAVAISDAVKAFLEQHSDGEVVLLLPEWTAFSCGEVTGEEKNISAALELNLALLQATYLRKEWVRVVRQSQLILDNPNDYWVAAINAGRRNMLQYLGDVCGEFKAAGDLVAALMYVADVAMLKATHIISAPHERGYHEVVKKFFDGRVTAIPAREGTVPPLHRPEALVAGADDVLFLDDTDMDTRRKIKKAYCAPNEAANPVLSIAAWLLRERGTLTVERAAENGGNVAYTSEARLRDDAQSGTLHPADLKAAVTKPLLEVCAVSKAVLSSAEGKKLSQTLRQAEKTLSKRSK

[8] = target: T4, Tyrosyl-tRNA synthetase, putative (Trypanosoma cruzi (strain CL Brener)); experiment: Trypanosoma cruzi tyrosyl tRNA synthetase (TcYRS) SOP; assay type: functional; details: 30 µM
[9] = target: Chromo domain-containing protein 1 (Saccharomyces cerevisiae (strain ATCC 204508 / S288c) (Baker's yeast)) (UniProt P32657); experiment: ScCHD-1 Enzyme Inhibition Assay; assay type: functional; details: 30 µM; note: in the data most compounds retested in dose-response had high values
Sequence of Chromo domain-containing protein 1 (Saccharomyces cerevisiae (strain ATCC 204508 / S288c) (Baker's yeast)) (P32657 whole entry, the tested form may be a part): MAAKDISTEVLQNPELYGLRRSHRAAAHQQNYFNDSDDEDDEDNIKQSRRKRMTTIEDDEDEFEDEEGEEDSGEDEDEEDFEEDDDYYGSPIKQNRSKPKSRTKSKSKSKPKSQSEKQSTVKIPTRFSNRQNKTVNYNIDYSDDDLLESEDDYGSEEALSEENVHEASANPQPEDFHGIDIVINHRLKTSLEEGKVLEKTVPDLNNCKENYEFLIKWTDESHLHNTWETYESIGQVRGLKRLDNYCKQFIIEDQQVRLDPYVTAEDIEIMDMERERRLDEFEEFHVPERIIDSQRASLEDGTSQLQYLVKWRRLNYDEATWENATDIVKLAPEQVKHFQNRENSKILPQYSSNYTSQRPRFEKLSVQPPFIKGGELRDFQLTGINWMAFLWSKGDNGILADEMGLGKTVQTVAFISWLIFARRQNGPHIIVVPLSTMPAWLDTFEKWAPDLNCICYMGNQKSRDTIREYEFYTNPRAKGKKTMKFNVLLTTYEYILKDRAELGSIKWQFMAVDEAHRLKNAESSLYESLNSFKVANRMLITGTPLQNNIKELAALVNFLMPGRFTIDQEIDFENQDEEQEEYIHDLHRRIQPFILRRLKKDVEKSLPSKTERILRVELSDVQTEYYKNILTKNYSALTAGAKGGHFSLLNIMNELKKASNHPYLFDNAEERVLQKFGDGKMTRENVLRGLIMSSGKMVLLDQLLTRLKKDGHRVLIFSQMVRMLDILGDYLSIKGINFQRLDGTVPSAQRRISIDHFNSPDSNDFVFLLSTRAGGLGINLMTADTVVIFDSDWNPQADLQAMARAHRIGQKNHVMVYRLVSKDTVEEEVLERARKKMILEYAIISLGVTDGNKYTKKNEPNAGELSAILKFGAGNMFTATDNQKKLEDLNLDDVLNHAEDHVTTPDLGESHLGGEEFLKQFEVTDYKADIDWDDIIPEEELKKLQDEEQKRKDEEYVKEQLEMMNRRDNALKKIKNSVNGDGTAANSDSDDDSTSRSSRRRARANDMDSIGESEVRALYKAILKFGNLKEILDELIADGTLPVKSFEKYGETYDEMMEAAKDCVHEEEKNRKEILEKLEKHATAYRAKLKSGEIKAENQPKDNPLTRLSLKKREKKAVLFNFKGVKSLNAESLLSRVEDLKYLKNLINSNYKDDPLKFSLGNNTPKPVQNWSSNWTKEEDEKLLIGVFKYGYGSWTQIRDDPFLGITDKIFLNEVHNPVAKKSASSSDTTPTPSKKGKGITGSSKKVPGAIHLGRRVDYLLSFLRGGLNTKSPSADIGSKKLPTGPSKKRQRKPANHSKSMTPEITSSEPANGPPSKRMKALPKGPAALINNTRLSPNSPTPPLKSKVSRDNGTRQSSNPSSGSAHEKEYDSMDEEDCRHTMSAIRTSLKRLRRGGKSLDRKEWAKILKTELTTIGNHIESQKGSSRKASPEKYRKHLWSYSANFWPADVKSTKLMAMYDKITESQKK

Sequence of Protein translocase subunit SecA (Escherichia coli (strain K12)) (P10408 whole entry): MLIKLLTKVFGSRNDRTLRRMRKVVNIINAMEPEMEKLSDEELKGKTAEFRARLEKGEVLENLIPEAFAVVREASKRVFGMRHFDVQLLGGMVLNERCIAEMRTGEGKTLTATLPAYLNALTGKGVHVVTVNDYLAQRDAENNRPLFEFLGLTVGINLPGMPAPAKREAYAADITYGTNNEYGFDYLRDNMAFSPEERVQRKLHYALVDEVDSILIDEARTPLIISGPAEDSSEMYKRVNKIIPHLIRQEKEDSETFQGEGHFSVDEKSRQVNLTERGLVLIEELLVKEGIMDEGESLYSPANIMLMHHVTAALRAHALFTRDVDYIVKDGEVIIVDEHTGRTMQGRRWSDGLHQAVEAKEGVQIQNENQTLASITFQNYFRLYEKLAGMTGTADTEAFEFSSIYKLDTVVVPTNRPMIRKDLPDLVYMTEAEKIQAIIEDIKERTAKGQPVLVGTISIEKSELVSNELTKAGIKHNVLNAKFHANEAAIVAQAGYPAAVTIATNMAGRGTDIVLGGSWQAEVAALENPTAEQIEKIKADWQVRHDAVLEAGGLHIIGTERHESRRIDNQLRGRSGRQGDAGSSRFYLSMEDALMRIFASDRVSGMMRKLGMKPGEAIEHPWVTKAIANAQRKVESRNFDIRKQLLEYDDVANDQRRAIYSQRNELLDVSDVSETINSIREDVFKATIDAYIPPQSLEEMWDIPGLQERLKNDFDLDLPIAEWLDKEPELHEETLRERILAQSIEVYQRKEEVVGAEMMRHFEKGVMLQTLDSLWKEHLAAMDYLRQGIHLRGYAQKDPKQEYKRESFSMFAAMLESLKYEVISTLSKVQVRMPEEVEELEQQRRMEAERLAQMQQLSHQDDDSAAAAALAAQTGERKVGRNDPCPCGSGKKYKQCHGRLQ

SMILES	Percent Effect [1]	Percent Effect [2]	Percent Effect [3]	Percent Effect [4]	Percent Effect (Trypanosoma cruzi)	Percent Effect [5]	Percent Effect [6]	Percent Effect (Homo sapiens)	Percent Effect [7]	Percent Effect [8]	Percent Effect [9]
CC(C(=O)NCc1ccnc(N(C)C)c1)n1cncn1 (stereo unspecified)	-2.02%	2.7%	-7.17%	7.55%	8.88%	-0.476%	17.2%	-1.73%	5.82%	9.76%	-3.72%
COC(CNC(=O)N1CCC(n2cncn2)CC1)c1ccccc1 (stereo unspecified)	-0.684%	-3.8%	13.4%	3.12%	-1.13%	1.94%	0.686%	0.165%	2.08%	2.53%	-14.3%
Cc1ccsc1CNC(=O)NC1CCCc2c1cnn2CCO (stereo unspecified)	-6.41%	2.67%	2.26%	2.19%	-1.27%	-3.12%	13.4%	-12.2%	6.01%	18.5%	-4.15%
Cc1cnn(C2CN(Cc3nc(C(C)(C)C)no3)C2)c1	-0.455%	23.4%	-7.8%	-0.55%	3.56%	2.49%	7.09%	29.8%	8.74%	14.6%	-6.23%
O=C(C1CCOC1)N1C[C@H]2CN(Cc3nccs3)C[C@H]2C1 (stereo partly specified)	-7.06%	5.41%	2.27%	-7.15%	-3.81%	-6.69%	15.7%	-4.44%	0%	2.56%	-2.08%
O=C(c1ccncc1)N1CCC(O)(Cn2ccc3ccncc32)CC1	-2.15%	6.76%	7.19%	-2.13%	-3.75%	0.232%	17.9%	-0.964%	4.3%	9.09%	-10.5%
CCn1nnc2c1C(COC)CN(C(=O)Cc1cccs1)C2 (stereo unspecified)	-0.417%	5.41%	-1.12%	-5.98%	-2.93%	-2.5%	17.8%	-0.944%	6.93%	8.54%	5.86%
CCc1ncncc1C(=O)NCCN1CCC(C)CC1	-1.34%	-4.17%	-7.77%	0.13%	5.54%	-2.21%	4.21%	-30.7%	1.05%	0%	-2.04%
Cc1cc(C)n(C2CN(CC(O)COc3ccc(F)cc3)C2)n1 (stereo unspecified)	-3.4%	-20.8%	2.93%	9.67%	-1.12%	1.42%	-0.169%	-11.2%	4.85%	-4.88%	-2.37%
CCc1c(C(=O)N2CCN(c3ncccn3)CC2)cnn1C(C)(C)C	-1.49%	21.1%	-5.24%	0.163%	0.0934%	1.44%	13.3%	9.72%	4.43%	18.5%	-8.38%
CCN1CCN(C(=O)c2nc(C)n(-c3ccccc3Cl)n2)CC1	-9.34%	7.89%	-2.25%	14.9%	5.7%	2.16%	3.81%	-16.5%	4.43%	23.5%	-7.33%
CC(C)(C)C(=O)N1CCC2(COCc3cnc(N4CCOCC4)nc32)C1 (stereo unspecified)	-4.89%	4%	3.79%	6.02%	-2.36%	-7.57%	9.06%	-1.15%	2.12%	2.56%	-1.68%
O=C1NC(c2ccccc2)=N[C@@]12CC[C@@H]1CN(Cc3ccccc3)C[C@@H]12	-1.1%	10.7%	-2.75%	0.12%	2.12%	-43.5%	7.18%	3.72%	10.4%	27.5%	-8.07%
Cc1nc(C)c(CC(=O)Nc2nnc(C)s2)c(=O)[nH]1	-0.0632%	-13.2%	-1.32%	2.92%	2.82%	1.15%	7.85%	0.477%	4.41%	21.9%	-10.9%
CCCNC(=O)CNc1ccc(C(=O)N2CCCCC2C)cc1C (stereo unspecified)	-7.8%	18.2%	1.99%	-9.58%	-8.99%	0.712%	8.62%	35.5%	5.83%	12.2%	-8%
Cn1cc(-c2cnc(N3CCOCC3)nc2)cc1C(=O)NCCO	-0.798%	5.33%	1.84%	-0.344%	-8.86%	5.83%	8.37%	-3.42%	0%	6.41%	-7.59%
CCN(CC)CC(=O)NCCc1csc(N2CCCC2)n1	-3.47%	-2.67%	-4.85%	-0.334%	-2.24%	-1.04%	5.41%	5.85%	-0.546%	-1.24%	6.78%
Cc1nccn1C1CCCN(C(=O)c2ccc3c(c2)nnn3C)C1 (stereo unspecified)	-3.52%	10.5%	-2.69%	0.191%	-4.95%	5.75%	9.9%	3.52%	4.43%	6.17%	-4.12%
Cc1nn(C)cc1C(=O)Nc1cccc(CN2CCC(CO)CC2)c1	-3.16%	18.4%	-4.72%	-21.7%	3.41%	26%	8.53%	28.8%	1.06%	15.6%	-7.09%
O=C(Cc1ccc(O)c(Cl)c1)N1CCCCC1CCn1cccn1 (stereo unspecified)	-3.9%	13.5%	1.21%	26.9%	3.09%	0.476%	10.9%	0.632%	3.7%	19.5%	-5.17%
CC(C)CNC(=O)[C@H]1CCS(=O)(=O)[C@@H]2CN(Cc3cccc(Cl)c3)C[C@H]12	-8.49%	0%	6.38%	3.48%	-2.15%	0%	12.3%	12.5%	3.96%	1.22%	3.36%
